From PubChem BioAssay
Activity calls are given as the source filed them. Unless noted, the rule behind the calls is not given here.

Legend:
[1] = system: Wnt5a (protein binding on small-molecule microarray); assay: small molecules binding Wnt5a protein – biophysical, small-molecule microarray, 635/667 nm fluorescence, primary screen (AID 1142); conditions: 635 nm fluorescence, higher = more signal;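 note: fluorescence read at 667 nm with signal to noise per printed feature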
[2] = ATP-based viability of Huh7 replicon cells – cell-based, CellTiter-Glo luminescence, basal, 48 h, cytotoxicity control for HCV replication inhibitor project, primary screen (AID 1143); conditions: higher = more signal, called active from +8 up or from −8 down;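 note: Huh7 hepatoma cells carrying a hepatitis C replication reporter with no stimulus; test concentration not given here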
[3] = Pseudomonas biofilm growth suppression – PAO1 strain, BacTiter-Glo luminescence, LB-PBS, primary screen (AID 1144); conditions: P. aeruginosa PAO1 biofilm, 12 h, higher = more signal
[4] = basal CRE-LacZ reporter activity in PC12 – cell-based, unstimulated, primary screen (AID 1145); conditions: no forskolin, luminescence, 4.5 h, higher = more signal, called active from +8 up or from −8 down
[5] = forskolin-driven CRE-LacZ activity in PC12 – cell-based, CRE-LacZ reporter, forskolin-stimulated, primary screen (AID 1146); conditions: luminescence, 4.5 h, higher = more signal, called active from +8 up or from −8 down;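 note: PC12 cells with 6xCRE LacZ reporter stimulated by forskolin 10 µM; beta-galactosidase reporter signal reflecting CREB driven transcription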
[6] = target: Streptavidin (Streptomyces avidinii) (UniProt P22629); assay: compounds binding control protein streptavidin – biophysical, small-molecule microarray, 635/667 nm fluorescence, artefact control for SMM compound annotation, primary screen (AID 1147); conditions: higher = more signal;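 note: signal reflects streptavidin binding to arrayed compounds as a control protein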
Chain of Streptavidin (Streptomyces avidinii) (P22629 whole entry, looked up): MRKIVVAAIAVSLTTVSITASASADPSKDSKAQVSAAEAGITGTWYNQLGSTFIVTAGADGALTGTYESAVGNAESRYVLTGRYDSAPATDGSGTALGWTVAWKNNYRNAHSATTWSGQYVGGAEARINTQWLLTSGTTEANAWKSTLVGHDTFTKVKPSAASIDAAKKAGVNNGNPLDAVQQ

[7] = probe aInhba binding on compound microarray – biochemical, small-molecule microarray, 635/667 nm fluorescence, primary screen (AID 1148); conditions: higher = more signal;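 note: score merges 667nm spot fluorescence with signal-to-noise for antibody binding to printed compounds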
Torsin-1A (Homo sapiens) [8] = target: Torsin-1A (Homo sapiens) (UniProt O14656); assay: TOR1A wild-type binding on microarray – cell lysate, small-molecule microarray, lysate, 635/667 nm, primary screen (AID 1149); conditions: COS7 hTOR1A-WT lysate, 635 nm fluorescence, higher = more signal
Chain of Torsin-1A (Homo sapiens) (O14656 whole entry, looked up): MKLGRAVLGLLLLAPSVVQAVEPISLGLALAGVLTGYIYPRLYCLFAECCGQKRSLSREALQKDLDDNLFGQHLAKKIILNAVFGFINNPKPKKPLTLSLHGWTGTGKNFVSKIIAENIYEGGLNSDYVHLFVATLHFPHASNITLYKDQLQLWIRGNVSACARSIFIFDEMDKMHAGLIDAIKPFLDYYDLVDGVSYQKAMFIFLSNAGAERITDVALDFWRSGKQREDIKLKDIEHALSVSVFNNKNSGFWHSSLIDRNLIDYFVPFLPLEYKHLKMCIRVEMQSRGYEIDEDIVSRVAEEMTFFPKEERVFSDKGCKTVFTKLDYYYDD

Torsin-1A (Homo sapiens) [9] = target: Torsin-1A (Homo sapiens) (UniProt O14656); assay: torsin A mutant lysate binding on microarrays – cell lysate, small-molecule microarray, COS7 lysate, 635/667 nm fluorescence, primary screen (AID 1150); conditions: COS7 hTOR1A mutant lysate, 635 nm fluorescence, higher = more signal;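 note: score pools 667 nm emission and signal to noise measuring lysate protein binding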
[10] = system: Sonic hedgehog protein (Shh); assay: Sonic hedgehog microarray binding compounds – biochemical, small-molecule microarray, 635/667 nm fluorescence, primary screen (AID 1151); conditions: 635 nm fluorescence, higher = more signal;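 note: Shh protein binding to compounds spotted on small-molecule microarray slides; score combines spot fluorescence intensity with signal-to-noise across triplicate slides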
[11] = optical density shifts of acrAB sulA E. coli – strain DRC41, OD650, 48 h, E. coli filamentation inducer project, primary screen (AID 1152); conditions: higher = more signal, called active from +8 up or from −8 down;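 note: E. coli MC1000 strain DRC41 lacking acrAB efflux pump and sulA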
[12] = probe aLefty1 binding on compound microarray – biochemical, small-molecule microarray, 635/667 nm fluorescence, primary screen (AID 1153); conditions: higher = more signal;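 note: score merges spot fluorescence with signal-to-noise ratio from the scanned slide images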
[13] = plasmodial surface anion channel blockers, osmotic lysis – cell-based, P. falciparum Indochina, OD700, 1 h, primary screen (AID 1154); conditions: P. falciparum Indochina infected RBC osmotic lysis, higher = more signal, called active from +8 up or from −8 down
[14] = plasmodial surface anion channel blockers, osmotic lysis – cell-based, P. falciparum Indochina, OD700, 2 h, primary screen (AID 1155);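 note: lysis reports solute entry through the parasite surface anion channel PSAC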; conditions: P. falciparum Indochina infected erythrocytes, higher = more signal, called active from +8 up or from −8 down
[15] = changes in parasitized red cell lysis, either direction – P. falciparum Indochina, OD700, 3 h, PSAC antagonist project, primary screen (AID 1156); conditions: P. falciparum-infected erythrocytes, osmotic lysis, higher = more signal, called active from +8 up or from −8 down
[16] = plasmodial surface anion channel blockers, osmotic lysis – cell-based, P. falciparum Indochina, OD700, 18 h, primary screen (AID 1157); conditions: P. falciparum Indochina infected erythrocytes, osmotic lysis OD700, 18 h; higher = more signal, called active from +8 up or from −8 down
[17] = S6 kinase pathway phospho-S6 level changes – cell-based, A549, cytoblot, luminescence, serum-stimulated, primary screen (AID 1158); conditions: 5 h, higher = more signal;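 note: serum-stimulated A549 lung adenocarcinoma cells; signal is phosphorylated S6 detected by cytoblot immunostaining with HRP secondary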
[18] = target: NADPH oxidase 2 (Homo sapiens) (UniProt P04839); assay: compounds shifting NOX2 Amplex Red fluorescence – cell-based, HEK293-NOX2, PMA-stimulated, NOX inhibitor project, primary screen (AID 1159); conditions: 45 min, higher = more signal, called active from +8 up or from −8 down; note: test concentration not given here
Chain of NADPH oxidase 2 (Homo sapiens) (P04839 whole entry, looked up): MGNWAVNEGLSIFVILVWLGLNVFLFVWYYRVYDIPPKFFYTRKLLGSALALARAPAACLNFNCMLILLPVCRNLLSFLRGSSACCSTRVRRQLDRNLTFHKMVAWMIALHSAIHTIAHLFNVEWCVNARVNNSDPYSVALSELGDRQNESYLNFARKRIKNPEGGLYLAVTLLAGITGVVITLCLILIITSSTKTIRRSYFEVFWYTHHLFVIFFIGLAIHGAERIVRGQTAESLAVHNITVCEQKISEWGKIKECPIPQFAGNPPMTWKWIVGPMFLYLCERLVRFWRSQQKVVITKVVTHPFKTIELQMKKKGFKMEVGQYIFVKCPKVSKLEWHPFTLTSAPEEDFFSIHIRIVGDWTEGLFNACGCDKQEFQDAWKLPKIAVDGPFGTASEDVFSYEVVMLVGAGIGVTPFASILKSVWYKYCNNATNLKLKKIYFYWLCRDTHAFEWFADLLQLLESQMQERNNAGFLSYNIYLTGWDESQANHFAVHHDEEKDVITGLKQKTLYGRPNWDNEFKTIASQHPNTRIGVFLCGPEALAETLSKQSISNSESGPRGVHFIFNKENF

[19] = target: NADPH oxidase 4 (Homo sapiens) (UniProt Q9NPH5); assay: compounds shifting NOX4 Amplex Red fluorescence – cell-based, HEK293-NOX4, tetracycline-induced, NOX inhibitor project, primary screen (AID 1160); conditions: HEK293-NOX4, Amplex Red H2O2 fluorescence, 45 min; higher = more signal, called active from +8 up or from −8 down
Chain of NADPH oxidase 4 (Homo sapiens) (Q9NPH5 whole entry, looked up): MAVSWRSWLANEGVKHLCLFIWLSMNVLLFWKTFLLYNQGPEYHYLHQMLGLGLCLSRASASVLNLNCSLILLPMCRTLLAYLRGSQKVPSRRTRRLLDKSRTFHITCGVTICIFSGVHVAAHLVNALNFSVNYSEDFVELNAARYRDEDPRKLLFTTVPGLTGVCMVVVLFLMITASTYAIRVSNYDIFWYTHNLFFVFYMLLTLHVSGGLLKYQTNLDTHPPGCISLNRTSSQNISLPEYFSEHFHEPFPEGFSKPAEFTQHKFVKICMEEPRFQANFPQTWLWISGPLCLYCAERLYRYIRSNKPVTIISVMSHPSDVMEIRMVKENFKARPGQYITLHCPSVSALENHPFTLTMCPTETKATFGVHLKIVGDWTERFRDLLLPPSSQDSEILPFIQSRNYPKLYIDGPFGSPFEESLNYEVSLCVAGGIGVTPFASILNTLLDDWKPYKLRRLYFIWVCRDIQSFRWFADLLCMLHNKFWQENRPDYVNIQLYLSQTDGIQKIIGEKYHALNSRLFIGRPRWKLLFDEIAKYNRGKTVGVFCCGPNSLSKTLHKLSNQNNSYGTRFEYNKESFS

[20] = target: NADPH oxidase 5 (Homo sapiens) (UniProt Q96PH1); assay: compounds shifting NOX5 Amplex Red fluorescence – cell-based, HEK293-NOX5, NOX inhibitor project, primary screen (AID 1161); conditions: HEK293-NOX5, ionomycin, 45 min, higher = more signal
Chain of NADPH oxidase 5 (Homo sapiens) (Q96PH1 whole entry, looked up): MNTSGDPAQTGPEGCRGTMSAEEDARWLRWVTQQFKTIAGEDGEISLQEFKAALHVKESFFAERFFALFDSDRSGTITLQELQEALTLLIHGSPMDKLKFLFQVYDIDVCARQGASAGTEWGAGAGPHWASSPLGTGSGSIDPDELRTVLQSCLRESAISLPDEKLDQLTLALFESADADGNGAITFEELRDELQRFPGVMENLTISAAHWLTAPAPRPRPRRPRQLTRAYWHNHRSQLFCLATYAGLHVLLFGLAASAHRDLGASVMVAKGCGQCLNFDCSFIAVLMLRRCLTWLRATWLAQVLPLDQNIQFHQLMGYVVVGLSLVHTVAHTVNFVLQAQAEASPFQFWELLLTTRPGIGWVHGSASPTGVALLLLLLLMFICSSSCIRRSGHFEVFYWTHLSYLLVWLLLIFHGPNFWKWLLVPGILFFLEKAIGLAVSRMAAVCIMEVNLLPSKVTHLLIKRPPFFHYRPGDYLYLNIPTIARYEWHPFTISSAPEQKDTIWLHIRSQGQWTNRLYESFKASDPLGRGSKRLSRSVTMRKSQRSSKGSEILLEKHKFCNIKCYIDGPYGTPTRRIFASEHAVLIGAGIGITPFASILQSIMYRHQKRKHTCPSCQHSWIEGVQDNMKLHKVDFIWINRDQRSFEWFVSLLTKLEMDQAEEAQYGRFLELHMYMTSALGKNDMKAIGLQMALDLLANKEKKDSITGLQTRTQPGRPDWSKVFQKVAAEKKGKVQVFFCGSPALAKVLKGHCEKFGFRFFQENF

SMILES | composite z-score [1] | z-score [2] | z-score [3] | z-score [4] | z-score [5] | composite z-score [6] | composite z-score [7] | composite z-score (Torsin-1A (Homo sapiens) [8]) | composite z-score (Torsin-1A (Homo sapiens) [9]) | composite z-score [10] | z-score [11] | composite z-score [12] | z-score [13] | z-score [14] | z-score [15] | z-score [16] | z-score [17] | z-score [18] | z-score [19] | z-score [20]
COc1ccc([Si](C)(C)[C@H]2[C@H](CCO)O[C@@]3(C(=O)N(Cc4ccc(N5C(=O)COc6ccccc65)cc4)c4ccccc43)[C@@H]2C)cc1 | -0.516 | -6.62 (inactive) | -1.32 (inactive) | -0.766 (inactive) | -0.706 (inactive) | -0.314 | -0.128 | -1.06 | -0.89 | -0.15 | -0.609 (inactive) | -0.0094 | 5 (inactive) | 2.39 (inactive) | -0.645 (inactive) | 1.41 (inactive) | 0.328 | -0.916 (inactive) | 1.3 (inactive) | 2
O=C1O[C@H](c2ccccc2)[C@H](c2ccccc2)N2[C@H]1[C@@H](C(=O)Nc1nc3ccccc3s1)[C@]1(C(=O)Nc3ccc(C#CCCO)cc31)[C@H]2c1ccc(OCCO)cc1 | 0.767 | -0.218 (inactive) | -0.0404 (inactive) | -0.471 (inactive) | 0.806 (inactive) | 1.1 | 0.532 | 1.15 | 0.637 | 1.05 | -0.448 (inactive) | 1.34 | 3.09 (inactive) | 2.02 (inactive) | 0.97 (inactive) | 2 (inactive) | -0.472 | 1.18 (inactive) | 0.111 (inactive) | 0.278
C=CCNC(=O)[C@H]1[C@@H]2C(=O)O[C@@H](c3ccccc3)[C@@H](c3ccccc3)N2[C@@H](c2ccc(OCCO)cc2)[C@]12C(=O)N(C(=O)OCCOC)c1ccccc12 | 0.25 | -2.05 (inactive) | -0.478 (inactive) | 0.802 (inactive) | 9.23 (active) | 0.614 | 0.0925 | 0.895 | 0.497 | 1.95 | 0.159 (inactive) | 0.378 | 5.52 (inactive) | 0.926 (inactive) | 1.22 (inactive) | 0.759 (inactive) | 0.182 | 2.35 (inactive) | 0.743 (inactive) | -1.51
C=CCOC(=O)[C@H]1[C@@H]2C(=O)O[C@@H](c3ccccc3)[C@@H](c3ccccc3)N2[C@@H](c2ccc(OCCOC(=O)[C@@H]3C[C@@H]4C(=O)N5CCC[C@H]5C(=O)N4[C@@H]3c3cccc(OCCO)c3)cc2)[C@]12C(=O)Nc1ccccc12 | 0.537 | 0.0308 (inactive) | -0.0247 (inactive) | -0.675 (inactive) | 0.0527 (inactive) | -0.274 | 0.325 | 0.459 | 0.767 | 1.56 | -0.152 (inactive) | 0.603 | 3.47 (inactive) | 1.16 (inactive) | 3.5 (inactive) | 0.671 (inactive) | 0.605 | 2.26 (inactive) | 0.917 (inactive) | 0.15
COCCCNC(=O)[C@@]1(Cc2ccccc2)N=C(c2ccc(OCCCO)cc2)O[C@H]1c1ccccc1 | 1.3 | -1.99 (inactive) | 0.669 (inactive) | -0.0249 (inactive) | -0.437 (inactive) | 2.34 | 0.786 | 0.268 | 1.16 | 0.0157 | -0.146 (inactive) | 0.39 | 19.7 (active) | 3.35 (inactive) | -0.321 (inactive) | 0.32 (inactive) | -0.628 | -0.981 (inactive) | 1.11 (inactive) | 1.86
